Compound activity (PubChem)
RecA intein inh: Mtb RecA intein splicing inhibition; P9WHJ3; cell-free RecA intein splicing, fluorescence; inhibition, % (test concentration not listed); hit rate 0.75% among 290,000; AID 2221; in the data active = inhibition above about 30%
GDH-TPI inh: GDH-TPI coupled enzyme inhibition counter-screen; hit rate 1.2% among 360,000; inhibition, % at 4.8 µM; GDH-TPI coupled enzyme counterscreen, NADH absorbance; in the data active = inhibition above about 30%
UGM FP inh: Mtb UDP-galactopyranose mutase inhibition; inhibition, % at 10 µM; purified UGM, fluorescence polarization probe displacement; P9WIQ1; AID 504406; hit rate 0.06% among 320,000; in the data active = inhibition above about 10%, passing the limit was not always enough
Target sequence (P9WIQ1 whole entry, looked up): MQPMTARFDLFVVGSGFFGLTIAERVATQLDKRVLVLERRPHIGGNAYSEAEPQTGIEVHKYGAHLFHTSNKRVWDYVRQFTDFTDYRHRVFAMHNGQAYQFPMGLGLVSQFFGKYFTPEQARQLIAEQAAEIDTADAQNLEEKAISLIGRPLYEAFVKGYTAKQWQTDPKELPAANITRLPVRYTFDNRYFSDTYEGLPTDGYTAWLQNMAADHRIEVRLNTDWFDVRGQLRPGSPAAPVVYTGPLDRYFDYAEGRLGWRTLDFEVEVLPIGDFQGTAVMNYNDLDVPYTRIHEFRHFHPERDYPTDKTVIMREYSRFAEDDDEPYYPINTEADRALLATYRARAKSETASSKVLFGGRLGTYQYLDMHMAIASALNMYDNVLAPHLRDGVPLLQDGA
Rv3671c inh: inhibitors of M. tuberculosis serine protease Rv3671c; P9WHR9; AID 2606; inhibition, % at 5.96 µM; hit rate 0.048% among 320,000; in the data active = inhibition above about 38%;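 note: extracellular domain of Rv3671c used as enzyme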
BH1578 lux ind: quorum light induction in luxS cqsA deficient V. cholerae. activation, % at 18.7 µM. hit rate 0.16% among 350,000. V. cholerae BH1578 lux reporter, luminescence, 6 h; in the data active = activation mostly above about 9.7%, no sharp cut-off
Mtb FBA inh: Mtb fructose-bisphosphate aldolase inhibition; P9WQA3; purified M. tuberculosis FBA, fluorescence read-out; inhibition, % at 1 µM; hit rate 2.3% among 360,000; in the data active = inhibition above about 27%
GFP chromophore: counter-screen GFP chromophore formation inhibition | shares compounds with RecA intein inh | cell-free GFP chromophore formation, fluorescence | EC50, µM | hit rate 83% among 2,100 | AID 434968; call rule not given here
Of the large screens only hits and unclear results are named; the others gave an inactive call (follow-up assays come after a bar, where shown). In the library only some 4.1% were active in any assay of this set; here they are far more common.

N=c1c2c(-c3ccccc3)c(-c3ccccc3)n(Cc3ccco3)c2ncn1Cc1ccco1	RecA intein inh 47 | GFP chromophore 14
COC(=O)c1sc(S(=O)(=O)N2CC(C)OC(C)C2)c(C(=O)OC)c1C (configuration not stated)	none (no result: RecA intein inh, UGM FP inh)
COc1cccc(C(c2c(C)[nH]n(-c3ccccc3)c2=O)c2c(C)[nH]n(-c3ccccc3)c2=O)c1OC	RecA intein inh 93.7 | GFP chromophore 1.77
O=C(CC1C(=O)NCCN1CCCc1ccccc1)NCCc1ccccc1Cl (configuration not stated)	none
NC(=O)NOCc1ncc(C(F)(F)F)cc1Cl	none
O=c1c([N+](=O)[O-])c(NCCN2CCCCCC2)c2ccccc2n1-c1ccccc1	none
Cc1nn(-c2ccccc2)c2c1C(c1ccncc1)C(C#N)=C(N)O2 (configuration not stated)	RecA intein inh 37.6 | GFP chromophore 17.2
Cc1cc2nccnc2cc1C	none (no result: RecA intein inh, UGM FP inh, Rv3671c inh)
COc1ccc(Br)cc1[C@H]1[C@H]2C=CC[C@@H](C)[C@@H]2C(=O)N1Cc1ccccc1	RecA intein inh 34 (no result: UGM FP inh, Rv3671c inh) | GFP chromophore inactive
O=C(NC1=C(Nc2ccc(Cl)cc2)C(=O)c2ccccc2C1=O)c1ccccc1	RecA intein inh 49 | GFP chromophore 25
CN(CCC#N)C(=O)COC(=O)C1c2ccccc2Oc2ccccc21	none
CC(=O)N(C1=C(N)C(=O)c2ccccc2C1=O)c1ccccc1	RecA intein inh 87.5 | GFP chromophore 4.34
CCCCCCCCCCCCCCCC[N+](C)(C)CC	RecA intein inh 43.6 | GFP chromophore 17.1
N=C1CCC(=N)c2c1c(O)c1ccccc1c2O	RecA intein inh 91 | GFP chromophore 28
COCCCN(Cc1ccco1)C(=O)CSc1nc2ncccc2[nH]1	none
Cc1nnc(Sc2nc3ccccc3o2)c2ccccc12	RecA intein inh 50 | GFP chromophore 28
COc1cc(-n2nc(C)c3c2OC(N)=C(C#N)C3c2ccccc2)c(Cl)c(Br)c1O (configuration not stated)	RecA intein inh 72.3 | GFP chromophore 20.3
O=C(Nc1ccccc1N(C(=O)c1ccco1)S(=O)(=O)c1cccs1)c1ccco1	none | GFP chromophore 5.8
COc1cccc(-n2nnnc2S(C)(=O)=O)c1	RecA intein inh 91 | GFP chromophore 7.3
COCc1[nH]nc2c1C(c1ccc(OC)c(OC)c1)C(C#N)=C(N)O2 (configuration not stated)	RecA intein inh 56 | GFP chromophore 31
CCCC(=O)OCCNc1cc(Sc2nc3ccccc3[nH]2)c2nonc2c1[N+](=O)[O-]	RecA intein inh 95.6 | GFP chromophore 0.96
Cc1cc2c3c(c1)C(C)CC(C)(C)N3C(=O)C2=C(C#N)C#N (configuration not stated)	RecA intein inh 38.9 | GFP chromophore 3.74
O=C(O)CCCCCN1C(=O)/C(=C/c2cn(-c3ccccc3)nc2-c2cccs2)SC1=S	none (no result: RecA intein inh, UGM FP inh, Rv3671c inh, BH1578 lux ind)
Cc1nn(-c2ccccc2)c2c1C1(C(=O)N3c4c(cccc41)C(C)CC3(C)C)C(C#N)=C(N)O2 (configuration not stated)	RecA intein inh 49.2 | GFP chromophore 9.67
Brc1ccc(CNc2ccc3ncccc3c2)cc1	RecA intein inh 39 (no result: Rv3671c inh) | GFP chromophore inactive
COc1ccc(C2=NN(c3nc(C)cc(C)n3)C(=O)C2)cc1	RecA intein inh 78.3 | GFP chromophore 6.87
O=C(c1ccccc1)c1coc2c1C(=O)c1ccccc1C2=O	none
Cc1nn(Cc2ccccc2)c2c1C(c1cccc(Cl)c1)C(C#N)=C(N)O2 (configuration not stated)	RecA intein inh 72.9 (no result: BH1578 lux ind) | GFP chromophore 32.5
Cc1ccc(S(=O)(=O)NCC2CCC(C(=O)NCCCN3CCOCC3)CC2)cc1 (configuration not stated)	none | GFP chromophore inactive
CC(C)(C)c1ccc(S(=O)(=O)/N=C2\C=C(NS(=O)(=O)c3ccccc3)C(=O)c3ccccc32)cc1	RecA intein inh 63.3 | GFP chromophore 7.89
O=C(Cc1ccccc1Cl)NC1(O)C(=O)c2ccccc2C1=O	RecA intein inh 51.5 | GFP chromophore 12.3
Cc1ccc(NC(=O)CSc2ncc(-c3ccccc3)n2C(=O)c2ccccc2)cc1	RecA intein inh 54 | GFP chromophore 1.2
COc1cccc(C(=O)NC2CCN(CC(=O)Nc3ccccc3Cl)CC2)c1	none
O=C(CSc1nnc(Nc2ccccc2F)s1)c1cc2ccccc2o1	none
CCCCC(=O)NC(c1cccc([N+](=O)[O-])c1)c1c(OC(C)=O)ccc2ccccc12 (configuration not stated)	RecA intein inh 35 | GFP chromophore inactive
Nc1ccc(N2CCCCC2)c2nonc12	RecA intein inh 75 | GFP chromophore 11
O=c1c(Cl)c(Cl)cnn1Cc1nnc(-c2ccc(Cl)cc2)o1	RecA intein inh 37 (no result: UGM FP inh, Rv3671c inh) | GFP chromophore 9.3
COc1ccc2nc(C)cc(Sc3nc4ccccc4s3)c2c1	RecA intein inh 38 | GFP chromophore 24
CCCCNC(=O)c1nc(C2CCN(S(=O)(=O)c3c(F)cccc3F)CC2)oc1-c1ccccc1	none (no result: RecA intein inh, GDH-TPI inh, UGM FP inh, Rv3671c inh, BH1578 lux ind)
Cc1ccc(-c2cc(NC(=O)CCl)n(-c3ccccc3)n2)cc1	RecA intein inh 72.7 | GFP chromophore 33
COc1ccc(CNC(=O)/C=C/[C@H]2O[C@@H](n3cc(C)c(=O)[nH]c3=O)C[C@@H]2O)cc1	none (no result: RecA intein inh, GDH-TPI inh, UGM FP inh, Rv3671c inh, BH1578 lux ind)
Cc1cc(C(=O)OCC(=O)NC2CC2)c2ccccc2n1	none (no result: RecA intein inh)
Cc1cc(O)ccc1Nc1nc(-c2cccnc2)cs1	none (no result: Rv3671c inh)
O=c1[nH]c(Nc2ccccc2Cl)cc2ccccc12	RecA intein inh 86 | GFP chromophore 16
NC(=N\N=Cc1ccccc1)/C(N)=N/N=Cc1ccccc1	none (no result: RecA intein inh, UGM FP inh, Rv3671c inh)
Nc1c(N2CCCC2)cc(Cl)c2nonc12	RecA intein inh 70 | GFP chromophore 5.1
C=C(C)COc1ccc2c(CC)cc(=O)oc2c1C	none
CC(C)OCCCNc1nc2c(cnn2C)c(=O)[nH]1	none (no result: RecA intein inh, UGM FP inh, Rv3671c inh)
CC(=O)c1c(C)oc2c1C(=O)c1ccccc1C2=O	none
C[C@@H]1CC=C[C@H]2[C@H]1C(=O)N(Cc1ccccc1)[C@H]2c1ccc(-c2cc3ccccc3s2)cc1F	none
Cn1c(SCC(=O)NCC2CCCO2)ncc(C(=O)Nc2ccccc2)c1=O (configuration not stated)	RecA intein inh 46 | GFP chromophore inactive
COc1cc(OC)cc(C(=O)NCC2CCCO2)c1 (configuration not stated)	none
O=C(Oc1ccc(N(C(=O)c2ccncc2)S(=O)(=O)c2ccc(Cl)cc2)cc1)c1ccncc1	RecA intein inh 37.8 | GFP chromophore 32.5
O=[N+]([O-])c1c(Nc2ccccn2)cc(Cl)c2nonc12	RecA intein inh 87 | GFP chromophore 2.1
COC(=O)CCCC1=CC2=CC(=O)C(C)(OC(=O)c3cnc4ccccc4n3)C(=O)C2=CO1 (configuration not stated)	none (no result: GDH-TPI inh, BH1578 lux ind, Mtb FBA inh)
CC12CCC(=O)N1C(C(=O)Nc1cc(C(F)(F)F)ccc1N1CCOCC1)CS2 (configuration not stated)	none
O=C(Nc1ccc2ncccc2c1)c1cccc(Br)c1	none
Cc1noc(C)c1S(=O)(=O)Nc1ccc2c(c1)C(=O)N([C@@H](C)CO)C[C@H](C)[C@@H](CN(C)Cc1ccc(C(F)(F)F)cc1)OCCCC[C@H](C)O2	none (no result: RecA intein inh, UGM FP inh, Rv3671c inh)
